Assay outcomes: PubChem, National Center for Advancing Translational Sciences (NCATS)
Sampled rows, rich in hits. Any-hit rate of the full collection: about 1.4%.
KCNH2 3.1 block: blocks the human KCNH2 3.1 channel isoform | U2OS KCNH2 3.1, thallium flux FluxOr; stronger effect = lower value | activity change, % (tested at about 1.8 µM) | 340,000 tested, 0.95% active | AID 720553;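 active = maximum activity change below -70%; inconclusive = maximum activity change from -70% to -50%; inactive = maximum activity change above -50%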;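 note: thallium influx rate constant from kinetic fluorescence after stimulation buffer; % is set by controls: 0 for no effect and ±100 for the full control effect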
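Virally transduced U2OS (3.1 isoform, 4 h infection in dark at RT) → overnight 37 C → FluxOr + Red40 in HBSS/HEPES, 45 min → stimulation buffer, 2 min kinetic read → rate constant vs DMSO controls.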
Rango-impB inh: inhibitors of Rango-importin beta complex formation | 340,000 tested, 0.031% active | Potency, µM (top dose mostly 92.2 µM), for inactives: top-dose inhibition of complex formation | Rango CFP/YFP FRET sensor + importin beta, 45 min;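 note: potency is the fitted concentration of half-maximal effect; 0% = DMSO wells and 100% = buffer wells lacking importin beta; nearly all actives have a fitted effect of over 15% in size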
Target sequence (Q14974 whole entry, looked up): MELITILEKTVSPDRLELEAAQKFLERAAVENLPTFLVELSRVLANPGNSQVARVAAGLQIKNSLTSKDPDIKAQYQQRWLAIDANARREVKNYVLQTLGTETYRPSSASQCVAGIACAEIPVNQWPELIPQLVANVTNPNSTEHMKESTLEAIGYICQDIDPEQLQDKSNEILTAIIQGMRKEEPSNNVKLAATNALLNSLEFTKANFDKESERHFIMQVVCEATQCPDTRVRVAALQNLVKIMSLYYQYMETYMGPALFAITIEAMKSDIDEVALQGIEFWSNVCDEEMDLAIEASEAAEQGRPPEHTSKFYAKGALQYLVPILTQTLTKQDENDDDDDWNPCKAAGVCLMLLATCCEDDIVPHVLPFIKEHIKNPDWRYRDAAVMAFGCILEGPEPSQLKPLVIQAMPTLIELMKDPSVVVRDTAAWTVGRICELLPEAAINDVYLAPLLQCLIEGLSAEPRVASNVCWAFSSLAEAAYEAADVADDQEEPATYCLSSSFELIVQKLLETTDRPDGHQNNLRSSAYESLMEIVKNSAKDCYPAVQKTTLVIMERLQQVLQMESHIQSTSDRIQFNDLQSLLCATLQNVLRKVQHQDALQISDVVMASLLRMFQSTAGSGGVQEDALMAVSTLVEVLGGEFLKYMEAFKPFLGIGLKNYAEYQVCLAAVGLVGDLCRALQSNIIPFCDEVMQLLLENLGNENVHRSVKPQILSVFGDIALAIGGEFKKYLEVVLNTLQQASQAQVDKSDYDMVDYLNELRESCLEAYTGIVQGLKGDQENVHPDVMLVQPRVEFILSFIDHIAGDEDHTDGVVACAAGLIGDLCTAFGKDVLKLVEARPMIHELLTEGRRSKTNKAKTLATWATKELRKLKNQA
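FRET biosensor Rango (snurportin 1 IBB between N-terminal EYFP and C-terminal Cerulean), 50 nM in PBS/1 mM DTT/0.02% Tween-20/0.1% BSA, preincubated 5 min RT with compound; 0.125 microM importin beta added, 45 min RT, CFP/YFP FRET ratio read.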
hERG WT inh: blocks the wildtype human KCNH2 potassium channel; Q12809; U2OS, BacMam KCNH2, thallium flux FluxOr; stronger effect = lower value; activity change, % at 1.84 µM; 340,000 tested, 0.37% active; AID 720551;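 active = maximum activity change below -70%; inconclusive = maximum activity change between -70% and -50%; inactive = maximum activity change above -50%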; note: % is set by controls: 0 for no effect and ±100 for the full control effect
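U2OS cells transduced with wild-type KCNH2 virus are loaded with FluxOr dye for 45 min, and thallium flux is measured in kinetic reads before and after stimulation buffer. Rate constants are normalized to DMSO controls.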
CCT modulator: changes cytosolic chaperonin activity | activity change, % (test concentration not listed), hits read low | purified chaperonin ATPase assay, HTRF ADP detection, 30 min | AID 651819 | 360,000 tested, 0.3% active; in the data active = activity change below about -30%; note: % is set by controls: 0 for no effect and ±100 for the full control effect
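First, chaperonin was dispensed at 40 nM or 20 nM final depending on batch activity. Next, compounds were pinned at 76 uM and ATP added at 10 uM. After 30 min at 37 °C, ADP detection reagents ran 30 min at ambient temperature.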
Rango dissoc inh: inhibition of RanGTP-driven Rango-importin beta dissociation | O95149+P62826 | Biochemical FRET Rango-importin beta, RanGTP-induced dissociation | Potency, µM (series often up to 46.1 µM), for inactives: at the top dose activity change, negative = inhibition | 340,000 tested, 0.071% active | AID 540253; note: potency is the fitted concentration of half-maximal effect; % of control where 0% means no effect; nearly all actives have a fitted effect of over 45% in size
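FRET read at 45 min, room temperature: inhibitors block the CFP/YFP signal rise when RanGTP (0.6 uM Ran, 2 mM GTP, 0.2 uM RCC1) frees Rango (0.1 uM) from importin beta (0.25 uM). Pre-read after 5 min compound exposure flags interference.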
MmCpn inh: inhibitors of Methanococcus maripaludis chaperonin TRiC (MmCpn). 330,000 tested, 0.031% active. Potency, µM (series often up to 76.9 µM), inactives show at the top dose activity, negative = inhibition, hits mostly inhibitors. purified Mm-Cpn ATPase, ADP Transcreener TR-FRET. AID 504842; active = well fitted inhibition curve with a large enough effect; inconclusive = small, poorly fitted or top-dose-only effect; note: potency is the fitted concentration of half-maximal effect; % is set by controls: 0 for no effect and ±100 for the full control effect; nearly all actives have a fitted effect of over 80% in size
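Purified archaeal Mm-CPN (25nM final) preincubated 10 min at 37degC with compound, then 10uM ATP for 30 min at 37degC; ADP measured by HTRF Transcreener TR-FRET; buffer 30 mM TRIS pH 7.4, 100mM KCl, 5mM MgCl2, 1mM DTT.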
Numbers without * were called inactive; ? = inconclusive; · = no result shown; [ ] = another dose, or the depositor's remark. Unless noted, calls come from the whole dose curve.

SMILES	KCNH2 3.1 block	Rango-impB inh	hERG WT inh	CCT modulator	Rango dissoc inh	MmCpn inh
Cc1cc(Nc2cccc(Cl)c2Cl)n2ncnc2n1	-3.1	-1.7%	-221.7*	-0.1	2.8%	0.2%
Cc1ccc(/C(O)=C2\C(=O)C(=O)N(CCCN3CCOCC3)C2c2ccccc2F)cc1 (centres undefined)	-2.5	·	-2.1	-39.7*	·	·
O=C(Nc1ccccc1N1CCN(C(=O)c2ccc(Cl)cc2)CC1)c1cccc([N+](=O)[O-])c1	-102.5*	1.5%	-123.3*	-4.7	1.4%	1.1%
CCCN(CCC)CCNC(=O)CCC(=O)Nc1ccc2nc(N3CCOCC3)cc(C)c2c1	-173.6*	?	3.1	-7.6	-25.0%	-7.1%
O=C(CCN1C(=O)c2ccccc2C1=O)NC(=S)Nc1ccccc1	0.9	0.3%	-2.4	2.2	10.1%	-1.4%
O=C(NCC(c1ccco1)N1CCCC1)c1cc(S(=O)(=O)N2CCCCC2)ccc1Cl (centres undefined)	16.6	0.6%	-1.4	-40.4*	1.4%	1.2%
CC(C=CC(O)=C1C(=O)CNC1=O)=C[C@@H](C)C1OC2(C)OC(C(=O)C3O[C@@]32C)C1C (some centres undefined)	·	·	·	-1.1	·	·
O=C1c2cccc3c([N+](=O)[O-])ccc(c23)C(=O)N1O	-30.2	-1.9%	-197.1*	0.9	18.3%	2.9%
CSc1ccc(CN(C)CC(=O)NCc2ccccc2)cc1	-7.8	1.8%	13.8	-0.7	8.4%	0.9%
O=C(Nc1ccccc1OC(F)F)c1ccc(N2CCCC2=O)cc1	6.7	·	11.3	-1.1	·	·
COc1ccc(C[C@H]2CN3C(=NC[C@@H]3C(C)C)N2CCNC(=O)c2ccc(C)c(Br)c2)cc1	-100.4*	6.3%	-114.5*	-0.2	-13.6%	·
CCOc1ccc(S(=O)(=O)N2CCCCC2)cc1NC(=O)CN1C(=O)NC(C)(C2CC2)C1=O (centres undefined)	16.4	0.0%	12.9	1.0	1.6%	1.9%
OC(CNCC1(N2CCCCC2)CCCCC1)COc1ccc(Cl)cc1Cl (centres undefined)	-86.5*	0.1%	?	2.9	18.0%	1.0%
CN(C)c1cc(-c2ccc(Cl)c(Cl)c2)oc(=O)c1Cl	-97.8*	3.2%	2.1	-2.3	1.3%	-0.5%
Cc1ccnc(NC(=O)c2cccc(S(=O)(=O)N3CCN(c4ccc(F)cc4)CC3)c2)c1	-72.1*	0.5%	-26.5	2.2	8.6%	-4.3%
COCC(=O)Nc1nnc(SCC(=O)N2CCCCC2)s1	7.9	-0.1%	0.3	-0.7	-18.5%	-1.7%
Cc1nnc(NCc2ccccc2)c2ccccc12	0.1	2.7%	0.3	-1.5	-6.0%	-6.8%
O=C(OC1CCOC1=O)C1CCN(S(=O)(=O)c2ccc(Cl)c(C(F)(F)F)c2)CC1 (centres undefined)	-8.8	3.7%	1.9	-2.5	11.9%	2.0%
Cc1cccc(-n2cc(-c3ccc([N+](=O)[O-])cc3)[nH]c2=S)c1	?	-3.6%	-70.3*	2.1	13.1%	-1.4%
CCOC(=O)CN(Cc1sccc1C)C(=O)Nc1ccc(OCC)cc1	-18.5	2.4%	50.5	-4.9	-0.5%	0.7%
O=S(=O)(Nc1cccc(S(=O)(=O)N2CCCCC2)c1)c1ccccc1F	-5.3	1.8%	7.6	1.0	9.7%	2.1%
COc1ccc(CN(Cc2cccn2C)C(=O)c2cc3cc(OC)ccc3[nH]2)cc1	3.4	0.5%	2.6	-2.6	36.4%	44.7µM*
CC1(c2ccc(Cl)cc2Cl)OCC(Cn2ccnc2)O1 (centres undefined)	1.7	1.1%	-6.0	1.0	9.9%	0.5%
Cc1ccc(C)c(S(=O)(=O)N2CCN(Cc3cc4c(cc3O)OCO4)CC2)c1	-18.4	-1.6%	14.9	-0.3	11.3%	0.7%
COCCN(CCOC)C(=O)c1cc2sc3ccccc3c2s1	-2.0	2.3%	9.4	-31.0*	-1.3%	-3.9%
Nc1ccc(CSc2ccc(Cl)cc2)c(Cl)c1	-101.6*	0.1%	12.3	0.9	-8.5%	·
O=c1c2ccccc2[nH]c(=S)n1CCCN1CCOCC1	-2.6	-0.3%	4.6	-2.9	0.0%	-0.2%
O=C(Nc1ccccc1)c1cccnc1NCCc1ccccc1	-15.2	-3.2%	-2.7	-91.1*	-20.7%	0.5%
O=C(Nc1cccnc1)c1ccc2snnc2c1	-124.6*	0.5%	-150.9*	-0.1	4.9%	1.2%
